# Measured values from ChEMBL document CHEMBL3433997, “St. Jude Leishmania screening dataset” (2016).
# Target: Glucose transporter (Leishmania mexicana) (UniProt O61059)
# Assay: ST_JUDE_LEISH: Cytotoxicity at 2uM final concentration against transgenic Leishmania Mexicana promastigotes LmGT2 that are glucose transport deficient and complemented with the L. Mexicana glucose transporter 2. Activity is measured by DNA content using SYBR green in vitro
# Format: functional
row,SMILES,inhibition [%]
1,CCN(CC)CCCN(C(=O)c1cc2c(C)nn(-c3ccccc3)c2s1)c1nc(-c2ccc(OC)cc2)cs1,8.72
2,CC(C)(C)c1ccc(-c2cc(C(=O)N[C@@H](CO)C(=O)O)on2)cc1.CC(C)(C)c1ccc(-c2nocc2C(=O)N[C@@H](CO)C(=O)O)cc1,6.48
3,CC(=O)Nc1nc(C(=O)Nc2cccc(-c3ccc(-c4nc5cccc(C)c5[nH]4)cc3)c2)cs1,6.75
4,CCC(C)(C)c1ccc(Oc2ccc(NC(=O)Nc3ccc(Cl)c(Cl)c3)cc2)cc1,1.26
5,Cc1cc(N2CCC(N(C)C)C2)nc(Nc2ccc(Cl)cc2)n1 (stereo not given),4.87
6,CCCCc1cc(N2CCC(NC(C)=O)C2)nc(Nc2ccc(C)cc2)n1 (stereo not given),5.78
7,CCN(CCCN1CCCCC1)c1cc(C)nc(Nc2cccc3c2CCCC3)n1,1.57
8,CCOc1ccc(C=CC(=O)Nc2ccc3nc(N4CCN(C)CC4)cc(C)c3c2)cc1OC,1.18
9,CC[C@H](C)CNC(=O)c1cncc(-c2ccc(CNC3Cc4ccccc4C3)cc2)c1,5.96
10,Cc1cc(N2CCCC2)nc(Nc2ccc(NC(=O)c3ccc(Br)o3)cc2)n1,5.64
11,Oc1ccc(CCNc2nc(NCCCOc3cccc(-c4ccccc4)c3)nc(N3CCNCC3)n2)cc1,2.5
12,COc1cc2ccccc2c(CON2C(=N)N=C(N)NC2(C)C)c1OC,1.62
13,CC(=O)N1CCC(C(=O)Nc2ccc(-c3cccc(-c4nc5cc(C(F)(F)F)ccc5[nH]4)c3)cc2)CC1,1.24
14,CS(=O)(=O)c1ccc(CCNCc2ccc(-c3ccc(CN(C(=O)c4ccco4)C4CCN(Cc5ccccc5)CC4)cc3)nc2)cc1,4.41
15,COc1cc2ccccc2c(OC)c1CCNCCCCNCCc1c(OC)cc2ccccc2c1OC,14.6
16,O=C(Nc1cccc(CN2CCN(Cc3ccc(O)cc3)CC2)c1)c1ccc(Cl)c(Cl)c1,2.47
17,CC(=O)Nc1sc(C)c(C)c1CN1CCc2ccccc2C1,-1.3
18,Cc1cccc(CC2CC(=O)N(c3ccc([N+](=O)[O-])cc3)C2=O)c1 (stereo not given),7.64
19,O=C(Nc1cccc(C(F)(F)F)c1)N1CCOC(CCN2CCC(c3ccccc3)CC2)(c2ccc(Cl)c(Cl)c2)C1 (stereo not given),0.72
20,O=C(NC1CCN(CCN2CCC(c3c[nH]c4ccccc34)CC2)CC1)c1ccc(-c2ccc(C(F)(F)F)cc2)cc1,30.2

row,SMILES,inhibition [%]
1,O=C(NCC1CCC(CNCCc2ccccc2)CC1)Nc1ccc(Cl)c(Cl)c1 (stereo not given),-2.11
2,COc1cc(Nc2nccc(N3CCC(NC(=O)c4cccc(C#N)c4)C3)n2)cc(OC)c1OC (stereo not given),0.79
3,CC1(C)N=C(N)N=C(N)N1OCCc1ccc2ccccc2c1,3.22
4,CN1CCCC1CCNCc1cccc(-c2cnc(N(C)C3CCCCC3)nc2)c1 (stereo not given),101
5,COc1cc2nc(N3CCC(CNC(=O)/C=C/c4ccccc4F)CC3)nc(N)c2cc1OC,4.27
6,Cc1c(C(=O)N(C)C)sc2c1c(=O)n(Cc1ccccc1)c(=O)n2CC(=O)Nc1ccccc1F,1.57
7,CCc1ccc(NC(=O)N(CCCn2ccnc2)Cc2csc(-c3ccc(CNCc4ccccc4)cc3)n2)cc1,2.49
8,CN1Cc2ccc(NS(=O)(=O)c3ccc(-c4ccoc4)cc3)cc2C1,-3.6
9,COc1ccc(Nc2c3ccc(Cl)cc3nc3ccc(OC)cc23)cc1,0.01
10,COc1ccc(-c2ccccc2CNC2Cc3ccccc3C2)cc1S(=O)(=O)NCCN1CCCC1,2.53
11,COc1cccc(OC2CCN(C(=O)c3ccc(-c4ccc(N5CCCC5=O)cc4C)cc3)CC2)c1,3.06
12,Cc1cc2c(cc1C(F)(F)F)N(C(=O)Nc1ccc(OCCN(C)C)c(C(F)(F)F)c1)CC2,0.83
13,CCNc1cc(C(=O)N[C@@H](Cc2ccccc2)[C@H](O)CNC2CCC(C(C)(C)C)CC2)cc(N2CCCC2=O)c1 (stereo not given in full),-2.55
14,O=S(=O)(NCCN1CCCC1)c1ccc(-c2ccc(CNCc3ccccc3)cc2)s1,2.5
15,O=S(=O)(Nc1cc2c(cc1OCc1ccccc1)CCN(C1CCC1)CC2)c1ccc(-c2ccc(Cl)cc2)cc1,-1.11
16,COc1ccc(NC(=O)/C=C/c2ccccc2Cl)cc1OCCN1CCC(N2CCCC2)CC1,4.44
17,Cc1cccc2c(/C=C/C(=O)NC3CCC(CCN4CCc5ccc(C#N)cc5CC4)CC3)c[nH]c12 (stereo not given),7.58
18,COc1ccc2nccc([C@@H](O)CN3CCC(NCc4cn5cc(F)ccc5n4)CC3)c2c1,-0.13
19,Cc1cc(C(=O)Nc2ccc3c(c2)CCN3C2CCN(Cc3ccc(F)cc3Cl)C2)no1 (stereo not given),3.86
20,Cc1ccc(NC(=O)c2cccc(N3CCN(c4ccncc4)CC3)c2)cc1F,15.6
